Where “and” joins values, the source holds several entries; their conditions need not be identical. Equal values may be shown once. Results filed as inconclusive are left out. Calls of active or inactive are those of the source. Calls follow the shape of the dose curve; as a rule, active = well fitted inhibition curve with a large enough effect; inconclusive = small, poorly fitted or top-dose-only effect; inactive = flat fitted curve, though single readings scatter.
How the values were obtained:
[1] = system: KB-3-1; experiment: Cytotoxic Profiling of Annotated Libraries Using Quantitative High-Throughput Screening (AID 1296008); conditions: Five cell lines viability, CellTiter-Glo ATP luminescence, 48-72 h; max response: stronger effect = lower value; also: potency is read from the fitted curve at half-maximal effect; as to max response: % is scaled to controls: 0 for no effect and ±100 for the full control effect
Method in brief: (§1)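 Cells exposed to compounds for 48 or 72 hr at 37 degrees Celsius. Viability read as ATP-coupled luminescence with CellTiter-Glo after 10 min at room temperature.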

[2] = system: CRL-7250; experiment: as above; conditions: Five cell lines viability, CellTiter-Glo ATP luminescence, 48-72 h; stronger effect = lower value
Method in brief: as §1

[3] = system: HaCat; experiment: as above; conditions: Five cell lines viability, CellTiter-Glo ATP luminescence, 48-72 h; stronger effect = lower value
Method in brief: as §1

[4] = system: NIH3T3; experiment: as above; conditions: Five cell lines viability, CellTiter-Glo ATP luminescence, 48-72 h; max response: stronger effect = lower value
Method in brief: as §1

[5] = system: HACAT; experiment: qHTS assay to identify novel small-molecules to repurpose for Merkel cell carcinoma treatment (AID 1296009); conditions: MCC and control cell lines, CellTiter-Glo viability, 72 h; at 44.8 µM (top of the series)
Method in brief: (§2)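 Dose-response viability screen; 72 hr exposure at 37 degree celsius; CellTiter-Glo added, 10 min room temperature, luminescence read; RLUs scaled between no-cell and DMSO wells.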

[6] = system: PC26; experiment: qHTS profiling for inhibitors of Plasmodium falciparum proliferation (AID 504749); also: potency is read from the fitted curve at half-maximal effect; conditions: P. falciparum in erythrocytes, SYBR Green DNA, 72 h; series mostly up to 28.7 µM
Method in brief: (§3)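 Each compound contacts P. falciparum-infected red blood cells for 72 h at 37 C; lysis buffer (Tris, EDTA, saponin, Triton X, SYBR Green I) is added and fluorescence measured next morning; values normalized to controls.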

[7] = system: PC49; experiment: as above; conditions: P. falciparum in erythrocytes, SYBR Green DNA, 72 h; series mostly up to 28.7 µM
Method in brief: as §3

[8] = system: SC27B; experiment: as above; conditions: P. falciparum in erythrocytes, SYBR Green DNA, 72 h; series mostly up to 28.7 µM
Method in brief: as §3

[9] = system: TAB109; experiment: as above; conditions: P. falciparum in erythrocytes, SYBR Green DNA, 72 h; series mostly up to 28.7 µM
Method in brief: as §3

[10] = system: TAB113; experiment: as above; conditions: P. falciparum in erythrocytes, SYBR Green DNA, 72 h; series mostly up to 28.7 µM
Method in brief: as §3

[11] = system: TAB165; experiment: as above; conditions: P. falciparum in erythrocytes, SYBR Green DNA, 72 h; series mostly up to 28.7 µM
Method in brief: as §3

[12] = system: W2; experiment: as above; conditions: P. falciparum in erythrocytes, SYBR Green DNA, 72 h; series mostly up to 28.7 µM
Method in brief: as §3

[13] = system: HEK293; experiment: Cytotoxic Profiling of Annotated Libraries Using Quantitative High-Throughput Screening (AID 1296008); conditions: Five cell lines viability, CellTiter-Glo ATP luminescence, 48-72 h; max response: stronger effect = lower value; also: potency is read from the fitted curve at half-maximal effect; as to max response: % is scaled to controls: 0 for no effect and ±100 for the full control effect
Method in brief: as §1

[14] = system: HEK293T; experiment: qHTS assay to identify novel small-molecules to repurpose for Merkel cell carcinoma treatment (AID 1296009); conditions: MCC and control cell lines, CellTiter-Glo viability, 72 h; at 44.8 µM (top of the series)
Method in brief: as §2

[15] = system: MCC-13; experiment: as above; conditions: MCC and control cell lines, CellTiter-Glo viability, 72 h; series mostly up to 46 µM
Method in brief: as §2

[16] = system: MCC-26; experiment: as above; conditions: MCC and control cell lines, CellTiter-Glo viability, 72 h; series mostly up to 46 µM
Method in brief: as §2

[17] = system: MKL-1; experiment: as above; conditions: MCC and control cell lines, CellTiter-Glo viability, 72 h; series mostly up to 46 µM
Method in brief: as §2

[18] = system: MKL-2; experiment: as above; conditions: MCC and control cell lines, CellTiter-Glo viability, 72 h; series mostly up to 46 µM
Method in brief: as §2

[19] = system: UISO; experiment: as above; conditions: MCC and control cell lines, CellTiter-Glo viability, 72 h; series mostly up to 46 µM
Method in brief: as §2

[20] = system: NIH3T3; experiment: as above; conditions: MCC and control cell lines, CellTiter-Glo viability, 72 h; at 44.8 µM (top of the series)
Method in brief: as §2
Also: nearly all actives have a fitted effect of over 60% in size.

Cn1nnnc1SCC1=C(C(=O)O)N2C(=O)[C@@H](NC(=O)[C@H](O)c3ccccc3)[C@H]2SC1
inactive: max response [1] 8.48%

CO[C@@]1(NC(=O)C2SC(=C(C(N)=O)C(=O)O)S2)C(=O)N2C(C(=O)O)=C(CSc3nnnn3C)CS[C@@H]21 (some centres undefined)
inactive: max response [1] 1.97%

CCN(CC)CCOCCOC(=O)C(CC)(CC)c1ccccc1
inactive: outcome [2] | outcome [3] | max response [1] -1.64% and -0.0412% | max response [4] 0.0854% | outcome [5]

O=C(OCc1ccccc1)c1ccc(O)cc1
inactive: Potency [6] | Potency [7] | Potency [8] | Potency [9] | Potency [10] | Potency [11] | Potency [12] | max response [2] -9.5% | outcome [13] | max response [1] 2.26% | max response [4] 0.27% | outcome [14] | outcome [15] | outcome [16] | outcome [17] | outcome [18] | outcome [19]

CN(C)CCC(O)(c1ccccc1)c1ccccc1Cl (centres undefined)
inactive: max response [1] 3.32%

COC(=O)[C@H]1[C@H]2C[C@@H]3c4[nH]c5cc(OC)ccc5c4CCN3C[C@H]2C[C@H](OC)[C@@H]1OC
inactive: max response [1] 14.2%

Cc1ccc(S(=O)(=O)NC(=O)N[C@@H](C)Cc2ccccc2)cc1
inactive: max response [1] 4.03%

CC1CC(OC(=O)C(O)c2ccccc2)CC(C)(C)C1 (centres undefined)
inactive: Potency [6] | Potency [7] | Potency [8] | Potency [9] | Potency [10] | Potency [11] | Potency [12] | outcome [3] | max response [1] 19.9% and -6.72% | max response [4] 2.78% | outcome [5]

CC[C@@H]1/C=C(\C)C[C@H](C)C[C@H](OC)[C@H]2O[C@@](O)(C(=O)C(=O)N3CCCC[C@H]3C(=O)O[C@H](/C(C)=C/[C@@H]3CC[C@@H](Cl)[C@H](OC)C3)[C@H](C)[C@@H](O)CC1=O)[C@H](C)C[C@@H]2OC
inactive: max response [1] -9.83%

CC(C)N1CCN(c2ccc(OC[C@H]3CO[C@](Cn4cncn4)(c4ccc(Cl)cc4Cl)O3)cc2)CC1
inactive: max response [1] 0.302%

C=C1CC[C@H](O)CC1=C/C=C1\CCC[C@]2(C)[C@@H]([C@H](C)/C=C/[C@H](C)C(C)C)CC[C@@H]12
inactive: max response [2] -11.3% | outcome [3] | max response [1] 7.88% and 8.32% | outcome [5]

CC(O)[C@H]1CC[C@H]2[C@@H]3CC[C@@H]4C[C@@H](O)CC[C@]4(C)[C@H]3CC[C@]12C (some centres undefined)
inactive: max response [1] -16.3%

CC(C)(C)c1ccc(CN2CCN(C(c3ccccc3)c3ccc(Cl)cc3)CC2)cc1 (centres undefined)
inactive: max response [2] 1.08% | outcome [3] | max response [1] 1.38% and -2.29% | outcome [4] | outcome [5] | outcome [20]

CC(=O)Nc1ccc(NC(=S)NC(=O)c2ccc(C(C)(C)C)cc2)cc1
active: Potency [12] 7.57 µM | Potency [13] 651 nM | Potency [1] 4.11 µM | Potency [4] 16.4 µM
inactive: Potency [6] | Potency [7] | Potency [8] | Potency [10] | max response [3] -11.2%

NC[C@@H]1O[C@H](O[C@H]2[C@@H](O)[C@H](O[C@@H]3[C@@H](O)[C@H](N)C[C@H](N)[C@H]3O[C@H]3O[C@H](CO)[C@@H](O)[C@H](O)[C@H]3N)O[C@@H]2CO)[C@H](N)[C@@H](O)[C@@H]1O
inactive: max response [1] 5.13%

O=C1c2ccccc2C(=O)c2c1ccc(O)c2O
inactive: Potency [6] | Potency [7] | Potency [8] | Potency [9] | Potency [10] | Potency [11] | Potency [12] | max response [2] -3.43% | max response [3] 4.09% | max response [1] -6.82% | max response [4] -5.2% | outcome [15] | outcome [16] | outcome [17] | outcome [18] | outcome [19]

C[C@@H]1C/C=C/C=C/C=C/C=C/[C@H](O[C@@H]2O[C@H](C)[C@@H](O)[C@H](N)[C@@H]2O)C[C@@H]2O[C@](O)(C[C@@H](O)C[C@H]3O[C@@H]3/C=C/C(=O)O1)C[C@H](O)[C@H]2C(=O)O
inactive: max response [1] 3.94%

NC(=O)[C@@H]1C[C@]2(NC(=O)NC2=O)c2cc(F)ccc2O1
inactive: max response [1] -7.8%

COc1ccc2nc(NC(=O)Nc3ccccc3)sc2c1
inactive: Potency [6] | Potency [7] | Potency [8] | Potency [9] | Potency [10] | max response [2] 1.89% | outcome [3] | max response [1] 36.1% | max response [4] -17.1% | outcome [5] | outcome [15] | outcome [16] | outcome [17] | outcome [18] | outcome [19]

CNC(C)CCC=C(C)C (centres undefined)
inactive: max response [1] -7.11%

CCN1\C(=C/C=C/C=C/c2sc3ccccc3[n+]2CC)Sc2ccccc21
active: Potency [1] 9.2 µM

C[C@]12CC[C@@H]3c4ccc(OC(=O)c5ccccc5)cc4CC[C@H]3[C@@H]1CC[C@@H]2O
active: Potency [12] 10.7 µM
inactive: Potency [6] | Potency [7] | Potency [8] | Potency [9] | Potency [10] | Potency [11] | outcome [2] | max response [13] -10% | max response [3] -1.32% | max response [1] -12.6% | outcome [4] | outcome [20]

NC(=O)OC[C@@H]1[C@H](NC(=O)/C(=N\OCC(=O)O)c2csc(N)n2)C(=O)N1S(=O)(=O)O
inactive: max response [1] -1.39%

C[N+]1(C)[C@@H]2CC(OC(=O)C(O)(c3cccs3)c3cccs3)C[C@H]1[C@@H]1O[C@@H]12 (some centres undefined)
inactive: max response [1] -8.8%

CC(C)C[C@H](NC(=O)[C@@H](COC(C)(C)C)NC(=O)[C@H](Cc1ccc(O)cc1)NC(=O)[C@H](CO)NC(=O)[C@H](Cc1c[nH]c2ccccc12)NC(=O)[C@H](Cc1cnc[nH]1)NC(=O)[C@@H]1CCC(=O)N1)C(=O)N[C@@H](CCCN=C(N)N)C(=O)N1CCC[C@H]1C(=O)NNC(N)=O
inactive: max response [1] -3.63% and -15.5%

CO/N=C(\C(=O)N[C@@H]1C(=O)N2C(C(=O)O)=C(CSc3nnnn3C)CS[C@H]12)c1csc(N)n1
inactive: max response [1] -10.7%

CCOC(=O)[C@H](CS)NCCN[C@@H](CS)C(=O)OCC
inactive: max response [1] 6.15%

CN(C)CCCSc1ccccc1NC(=O)/C=C/c1ccccc1
inactive: Potency [6] | Potency [7] | Potency [8] | Potency [10] | Potency [11] | max response [2] -4.07% | outcome [3] | max response [1] -0.0858% | outcome [5] | outcome [15] | outcome [16] | outcome [17] | outcome [18] | outcome [19]
active: Potency [12] 6.01 µM

From PubChem BioAssay (NCATS)
